The panel holds about 83,000 compounds, 20% with a hit somewhere; the sample as a whole holds those more often.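 A percent growth of 40 corresponds to 60% growth inhibition; 0 means no net growth; -100 means all cells died. Active threshold: below 10.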 Calls of active or inactive are those of the source.
What follows are compounds tested on HL-60(TB) leukemia (assay: NCI-60 one-dose screen, 48 h (100 = growth as untreated, 0 = no growth, -100 = all killed)). Conditions: 10 µM unless noted.

| SMILES | growth |
| --- | --- |
| COC(=O)/C(=C\c1c(C)[nH]c2ccccc12)S(=O)(=O)c1ccccc1 | -27.3% (active) |
| O=C(/C=C/C12c3ccccc3C(c3ccccc31)C1C(=O)N(c3ccccc3)C(=O)C12)c1ccc(Cl)cc1 (centres undefined) | 10.7% (inactive) |
| O=C(CCc1nnc2sc(Cc3ccccc3Cl)nn12)c1nc2ccccc2[nH]1 | 104% (inactive) |
| CN(C)c1ccc2nc3ccc(=[N+](C)C)c([N+](=O)[O-])c-3sc2c1 | 2.66% (active) |

— PubChem BioAssay (NCI)
